Compound activity as filed in PubChem BioAssay.
This is a sample that favours compounds with a hit; in the whole collection about 0.5% have one here.
Cardiac RTF inh: cardiac RTF calcium sensitivity inhibitors, primary screen, biochemical, IANBD-TnC fluorescence, EC70 calcium; 0.12% of 340,000 active; AID 493244, 2011; Troponin I, cardiac muscle (Homo sapiens) + Troponin T, cardiac muscle (Homo sapiens) + …; IANBD-labeled cardiac RTF, Ca2+ fluorescence; inhibition, % at 7.15 µM;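 active = inhibition above the mean inhibition of all tested compounds plus 3 SD, cut at about 17% in these data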;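 note: assay run at fixed EC70 calcium of 1.6 mM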
LANA DNA inh: inhibitors of KSHV C-LANA binding to DNA, primary screen, biochemical, fluorescence polarization, FAM-LBS DNA, MBP-C-LANA, single point | AID 504423, 2011 | inhibition, % at 9 µM | 0.078% of 340,000 active;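 active = highest replicate inhibition at or above 60% at 9 µM, even if other replicates fall short; inactive = all replicates below 60% inhibition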;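 note: 0% = neutral control wells and 100% = 4 µM acridine orange control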
RTF Ca sens act: cardiac RTF calcium sensitivity activators, primary screen, biochemical, IANBD-TnC fluorescence, EC20 calcium; Troponin I, cardiac muscle (Homo sapiens) + Troponin T, cardiac muscle (Homo sapiens) + …; IANBD-labeled TnC RTF fluorescence at EC20 calcium; 0% EC20 calcium, 100% full calcium; activation, % at 7.2 µM; 0.24% of 340,000 active; AID 493008, 2010;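 active = activation above the mean over all tested compounds plus 3 SD, cut at about 30% in these data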;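 note: rise in fluorescence read as greater calcium sensitivity of cardiac thin filaments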
Keap1-Nrf2 PPI: Keap1-Nrf2 protein-protein interaction inhibitors, primary screen, biochemical, fluorescence polarization, single point. Keap1 Kelch-Nrf2 peptide fluorescence polarization, 1536-well. inhibition, % at 9.4 µM. 0.15% of 340,000 active. AID 504523, 2011; in the data active = inhibition above about 12%;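 note: human Keap1 Kelch domain with fluorescein labeled Nrf2 9mer peptide probe; 0% = neutral control wells and 100% = peptide positive control; higher means more block of Keap1 binding to Nrf2 peptide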
Target sequence (Q14145 whole entry, looked up, the tested form may be a part): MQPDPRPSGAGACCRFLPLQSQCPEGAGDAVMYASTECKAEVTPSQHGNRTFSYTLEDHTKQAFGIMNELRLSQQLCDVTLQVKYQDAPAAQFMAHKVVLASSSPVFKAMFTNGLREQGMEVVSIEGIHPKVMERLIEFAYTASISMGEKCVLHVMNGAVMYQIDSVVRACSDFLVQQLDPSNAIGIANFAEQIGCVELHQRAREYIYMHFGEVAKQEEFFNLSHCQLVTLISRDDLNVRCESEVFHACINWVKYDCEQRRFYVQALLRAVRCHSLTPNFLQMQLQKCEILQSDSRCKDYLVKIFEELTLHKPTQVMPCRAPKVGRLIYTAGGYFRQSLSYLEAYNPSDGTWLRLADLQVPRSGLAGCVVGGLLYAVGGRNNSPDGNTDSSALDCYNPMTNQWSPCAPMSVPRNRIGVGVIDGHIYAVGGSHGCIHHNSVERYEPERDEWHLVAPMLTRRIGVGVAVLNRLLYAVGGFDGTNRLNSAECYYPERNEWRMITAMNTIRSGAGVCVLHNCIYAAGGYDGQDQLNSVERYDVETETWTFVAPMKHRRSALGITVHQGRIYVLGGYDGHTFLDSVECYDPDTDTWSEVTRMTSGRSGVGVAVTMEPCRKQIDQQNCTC
RTF inh confirm: cardiac RTF calcium sensitivity inhibitors, confirmation, biochemical, fluorescence readout; AID 504635, 2011; inhibition, % at 7.15 µM; 8% of 360 active; reconstituted cardiac thin filaments; shares compounds with Cardiac RTF inh; in the data active = inhibition above about 18%
* hit, by the source's call.

`CCCn1c(SCC(=O)N2CCc3ccccc3C2)nc(O)cc1=O` gave Cardiac RTF inh -1, LANA DNA inh -2, RTF Ca sens act 0 and Keap1-Nrf2 PPI -1.
`O=C(NNS(=O)(=O)c1ccc(F)cc1)c1ccc(S(=O)(=O)N2CCCCC2)cc1` gave Cardiac RTF inh -23, LANA DNA inh 0, RTF Ca sens act 5 and Keap1-Nrf2 PPI -4.
Screening Cc1nn(-c2cccc(C(F)(F)F)c2)c(Cl)c1/C=N/Nc1cccc(C(=O)O)c1 returned Cardiac RTF inh 21*, LANA DNA inh 1, RTF Ca sens act 4, Keap1-Nrf2 PPI 0 and RTF inh confirm -1.
CN1CC=C2C(C#N)=C(N)C(C#N)(C#N)[C@H](c3cccc(Cl)c3)C2C1 (stereo partly specified) was read as Cardiac RTF inh -34, LANA DNA inh 28, RTF Ca sens act 27 and Keap1-Nrf2 PPI 4.
Screening CCC(C)N(C(=O)COC(=O)c1ccccc1SCC(=O)N1CCCC1)C1CCS(=O)(=O)C1 (stereo unspecified) returned Cardiac RTF inh -6, LANA DNA inh -1, RTF Ca sens act -1 and Keap1-Nrf2 PPI 1.
`C[C@H]1CN=C(Nc2ccccc2)N1CCC1CCCCC1` gave Cardiac RTF inh 9, LANA DNA inh 2, RTF Ca sens act 0 and Keap1-Nrf2 PPI -7.
CCc1ccccc1C1=CC(=O)C[C@H](c2ccc(OC)cc2)C1 was read as Cardiac RTF inh -1, LANA DNA inh 1, RTF Ca sens act -3 and Keap1-Nrf2 PPI -4.
`CC1(C)Cc2cccc(OCC(O)CN3CCN(c4ccccn4)CC3)c2O1` (stereo unspecified) gave Cardiac RTF inh -7, LANA DNA inh -1, RTF Ca sens act -8 and Keap1-Nrf2 PPI -3.
COc1ccccc1CN(C)CC(=O)Nc1ccc(Cl)cc1C(F)(F)F was read as Cardiac RTF inh 18*, LANA DNA inh 1, RTF Ca sens act 3, Keap1-Nrf2 PPI 0 and RTF inh confirm -3.
Screening CC(COc1ccc(/C=C/c2ccccc2)cc1)[N+](C)(C)C (stereo unspecified) returned Cardiac RTF inh 21*, LANA DNA inh -3, RTF Ca sens act 5, Keap1-Nrf2 PPI -4 and RTF inh confirm -7.
Screening COc1cccc(NC(=O)COC(=O)CCC(=O)c2cccs2)c1 returned Cardiac RTF inh -4, LANA DNA inh 3, RTF Ca sens act 0 and Keap1-Nrf2 PPI 0.
`CCCCCCCCCCC[C@@H](C[C@@H]1OC(=O)[C@H]1CCCCCC)OC(=O)[C@H](CC(C)C)NC=O` gave Cardiac RTF inh 20*, LANA DNA inh -1, RTF Ca sens act 1, Keap1-Nrf2 PPI 4 and RTF inh confirm -4.
For O=c1c(O)cccc2cc(O)c(O)c(O)c12 the results were Cardiac RTF inh 87*, LANA DNA inh 82*, RTF Ca sens act -40, Keap1-Nrf2 PPI -5 and RTF inh confirm 51*.
COCCN(C(=O)COC(=O)c1cc2c(s1)CCC2)c1c(N)n(Cc2ccccc2)c(=O)[nH]c1=O was read as Cardiac RTF inh 20*, LANA DNA inh 26, RTF Ca sens act -27, Keap1-Nrf2 PPI 6 and RTF inh confirm 16.
`CCOC(=O)/C(C#N)=C\c1ccc(CC)s1` gave Cardiac RTF inh -13, LANA DNA inh -1, RTF Ca sens act -2 and Keap1-Nrf2 PPI -3.
Screening CCn1nc(C)cc1C(=O)N1CCCC(C(=O)c2ccccc2SC)C1 (stereo unspecified) returned Cardiac RTF inh 3, LANA DNA inh -1, RTF Ca sens act -2 and Keap1-Nrf2 PPI 1.
`COCCn1c(N)c(N(Cc2ccccc2)C(=O)COc2ccccc2F)c(=O)[nH]c1=O` gave Cardiac RTF inh 19*, LANA DNA inh 3, RTF Ca sens act -6, Keap1-Nrf2 PPI -5 and RTF inh confirm -5.
For COc1cc(/C=C2\SC(=Nc3ccccc3)N(CCc3c[nH]c4ccccc34)C2=O)ccc1OC(C)C(=O)O (stereo unspecified) the results were Cardiac RTF inh 35*, LANA DNA inh 2, RTF Ca sens act -20, Keap1-Nrf2 PPI -3 and RTF inh confirm 4.
`O=C(NCc1ccccc1)c1ccc(F)c(S(=O)(=O)N2CCOCC2)c1` gave Cardiac RTF inh 63*, LANA DNA inh 1, RTF Ca sens act -29, Keap1-Nrf2 PPI 4 and RTF inh confirm -1.
O=C1NC(=O)/C(=C\c2ccc(Cl)cc2Cl)N1 was read as Cardiac RTF inh 1, LANA DNA inh 4, RTF Ca sens act 2 and Keap1-Nrf2 PPI 1.
CC1(C)Cc2cccc(OCC(O)CNCc3ccccn3)c2O1 (stereo unspecified) was read as Cardiac RTF inh 18*, LANA DNA inh 0, RTF Ca sens act -3, Keap1-Nrf2 PPI -4 and RTF inh confirm 2.
CC(=O)c1cccc(NC(=O)COc2ccc3oc(=O)cc(C)c3c2)c1 was read as Cardiac RTF inh 0, LANA DNA inh 0, RTF Ca sens act 2 and Keap1-Nrf2 PPI -3.
Screening CCc1ccc(OCC(=O)NNC(=O)c2nn(CC)c(=O)c3ccccc23)cc1 returned Cardiac RTF inh 18*, LANA DNA inh 0, RTF Ca sens act -3, Keap1-Nrf2 PPI -4 and RTF inh confirm -8.
O=C(C1CC1)N1CCc2cc(Br)cc(S(=O)(=O)NCc3ccco3)c21 was read as Cardiac RTF inh 17*, LANA DNA inh 2, RTF Ca sens act -5, Keap1-Nrf2 PPI -13 and RTF inh confirm -4.
`Cc1ccc(-c2cc(C(=O)N/N=C/c3ccco3)[nH]n2)cc1` gave Cardiac RTF inh 17*, LANA DNA inh -2, RTF Ca sens act 4, Keap1-Nrf2 PPI -5 and RTF inh confirm -6.
Screening O=C(NCCc1cscn1)C1CCC(=O)N(Cc2ccc(Cl)cc2)C1 (stereo unspecified) returned Cardiac RTF inh 0, LANA DNA inh 1, RTF Ca sens act -6 and Keap1-Nrf2 PPI 1.
NC(=S)Nc1nc2ccccc2s1 was read as Cardiac RTF inh 19*, LANA DNA inh 1, RTF Ca sens act -6, Keap1-Nrf2 PPI 2 and RTF inh confirm -5.
For CCCCC(CC)CN=C(N)NC(N)=NCCCCCCN=C(N)NC(N)=NCC(CC)CCCC (stereo unspecified) the results were Cardiac RTF inh 23*, LANA DNA inh -8, RTF Ca sens act 0, Keap1-Nrf2 PPI 1 and RTF inh confirm 3.
For CCc1nnc(SCC(=O)Nc2ccc(F)cc2)o1 the results were Cardiac RTF inh 0, LANA DNA inh -1, RTF Ca sens act 3 and Keap1-Nrf2 PPI -4.
`O=S(=O)(O)c1ccc(N2N=C(c3ccccc3)CC2c2ccccc2)cc1` (stereo unspecified) gave Cardiac RTF inh -9, LANA DNA inh 2, RTF Ca sens act -4 and Keap1-Nrf2 PPI 0.
